Hits are enriched below; roughly 12% of the tested compounds scored in any of these assays.
ROMK mod: human ROMK K+ channel modulation, primary screen. P48048. Tet-inducible ROMK, thallium flux fluorescence; actives lie on both sides. B-score at 10 µM. 130,000 compounds, 2% hits;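 active means signal ratio slope over the read window, or its plate-corrected B-score, at least 3 SD from the plate mean, either direction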;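 further: B-score of the F/F0 ratio slope over 7 to 12 s after thallium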
KCC2 mod: modulates chloride dependent transport by human KCC2. Q9H2X9. KCC2 cells, thallium flux FluoZin-2 fluorescence. B-score of Tl+ flux slope (higher = more flux/activation; lower = inhibition) at 10 µM. 190,000 compounds, 2.2% hits. AID 1456;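 active means thallium flux slope and its plate-corrected score both differing from the plate sample mean at a set confidence after two filtering rounds, in either direction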;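 further: slope of fluorescence scaled to starting intensity during 10 to 20 s after thallium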
Insulin prom up: MIN6 insulin promoter up-regulation; 190,000 compounds, 0.3% hits; z-score at 5 µM; AID 1625; MIN6 insulin promoter-GFP reporter, high-content imaging; stronger effect = higher value;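 active means z-score above 3 at 5 µM with at least 500 cells counted in the well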
WT yeast gro inh: growth inhibition of WT yeast, mitochondrial fusion screen. 190,000 compounds, 2.1% hits. inhibition, % at 10 µM. AID 1362. mitochondrial fusion phenotypic screen, WT strain; in the data active means inhibition above about 58%; tested in S. cerevisiae
INS promoter inh: TRM-6 insulin promoter activity inhibition. 130,000 compounds, 0.9% hits. inhibition, % at 2 µM. TRM-6 cells (human fetal islet line), insulin promoter-eGFP reporter, imaging; reporter expression induced with tamoxifen. AID 1273;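 active means inhibition above the mean plus 3 SD, with well images judged a real hit on visual review, cut at about 60% in these data, passing the limit was not always enough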
Lmaj promast: inhibitors of Leishmania major promastigote growth; Leishmania major promastigotes, resazurin fluorescence viability; inhibition, % at 10 µM; 200,000 compounds, 9% hits; AID 1063; in the data active means inhibition above about 50%;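 further: promastigotes grown with compound for 44 hours at 28 °C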
* = called active by the depositor; ? = inconclusive; nt = no result given.

SMILES | ROMK mod | KCC2 mod | Insulin prom up | WT yeast gro inh | INS promoter inh | Lmaj promast
CC1(C)Cc2c(ccc3ccccc23)C(=O)N1 | nt | -0.23 | -0.07 | -24 | 28 | 39
CCOC(=O)c1sc(NC(=O)CSc2n[nH]c(-c3ccncc3)n2)c(C#N)c1C | 0.18 | -0.79 | nt | -1 | 41 | 6
Cc1[nH][nH]c(=O)c1C(c1c(C)[nH][nH]c1=O)c1cn(C)c2ccccc12 | 0.27 | -1.2 | 0.04 | -8 | nt | 4
COc1ccc(S(=O)(=O)N2CCCC(C(F)(F)F)C2)cc1 (stereo not drawn) | -0.32 | -0.18 | nt | -16 | -45 | -1
CCOC(=O)CC1=NN(c2ccccc2)C(=O)/C1=C\c1ccc(N(C)C)cc1 | 0.34 | 0.72 | 0.02 | 35 | 10 | 96*
CC1(C)CC2CC(C)(CN2S(=O)(=O)c2ccc(C(=O)Nc3ccc(S(=O)(=O)N4CCOCC4)cc3)cc2)C1 (stereo not drawn) | 0.0073 | -0.82 | -2 | -3 | 36 | 99*
O=C(Cc1ccc(Cl)cc1Cl)Nc1ccc(OC(F)F)c(Cl)c1 | nt | 0.98 | 0.29 | 21 | 24 | 53*
O=C(Cc1csc(Nc2nc(=S)[nH]c3ccccc23)n1)NCc1ccccc1Cl | nt | 2 | nt | 3 | 11 | -3
O=C(NCCc1ccccn1)c1cccc(S(=O)(=O)N2CCc3ccccc32)c1 | nt | -0.39 | -1.3 | -10 | -21 | 3
Fc1ccc(OCc2nn3cnnc3s2)cc1 | 0.89 | -1 | -0.07 | 18 | -6 | -10
COC(=O)c1nnn(CC(=O)Nc2cccc(Cl)c2C)c1C(=O)OC | 0.37 | nt | -0.34 | 1 | -3 | -4
Cc1ccc(Cl)c(OCCN2CCCC(C)C2)c1 (stereo not drawn) | -0.13 | 0.48 | -0.04 | 2 | -21 | 91*
CN1CCN(c2cc(-c3ccccc3)nc3cc(-c4ccc(F)cc4)nn23)CC1 | -0.42 | -0.17 | -0.01 | 84* | nt | 100*
Cc1ccccc1C(=O)N1CCN(c2ncnc3c2cnn3-c2ccccc2)CC1 | nt | -0.39 | -0.73 | 5 | 26 | 14
CC(=O)CCS(=O)(=O)c1ccc(Oc2ccc(S(=O)(=O)CCC(C)=O)cc2)cc1 | nt | 0.22 | nt | -1 | 56 | 54*
CN1CCN(C(=S)c2ccc(Cl)cc2)CC1 | 0.41 | nt | -0.5 | -4 | 30 | 90*
COc1ccccc1Nc1ncc(C(=O)N2CCC(C(N)=O)CC2)c2ccccc12 | -0.39 | -0.41 | 0.81 | 10 | 0 | -5
CCCCSCCCNC(=S)Nc1ccccc1C | -1.3 | -0.38 | nt | 73* | 27 | 16
O=C(Cc1cccs1)Nc1nc(-c2ccc(F)cc2F)cs1 | -1.1 | -2.5 | 0.82 | 45 | 33 | 98*
COc1ccc(NC(=O)CCN2C(=O)c3ccc([N+](=O)[O-])cc3C2=O)c(OC)c1 | nt | 0.43 | 0.85 | -5 | -24 | 90*
Cc1ccc(OCCn2c(C3CC(=O)N(Cc4ccccc4)C3)nc3ccccc32)cc1 (stereo not drawn) | nt | nt | -0.3 | 9 | nt | 92*
O=C(Cn1cnc2c(nnn2-c2ccccc2)c1=O)NCC1CCCO1 (stereo not drawn) | nt | 0.63 | -0.05 | -12 | -57 | -4
Cc1cc(-n2c(C)cc(C(=O)CSc3ncnc4ccccc34)c2C)no1 | nt | -1.3 | ? | 9 | nt | 6
CCOC(=O)c1cc(C(C)=O)c(=O)[nH]c1C | 0.11 | 0.93 | 1.7 | -9 | nt | -4
COc1cc(C2CC(=O)c3cnc(NC(=O)COc4ccccc4)nc3C2)cc(OC)c1OC (stereo not drawn) | 0.9 | -0.21 | -0.02 | 5 | nt | 2
SMILES | ROMK mod | KCC2 mod | Insulin prom up | WT yeast gro inh | INS promoter inh | Lmaj promast
O=C(Nc1nc(-c2ccccn2)cs1)c1ccco1 | 0.34 | 0.24 | -2.8 | 18 | nt | 100*
CCOc1cc(Br)c(Br)c(C=Nc2ccc(NC(C)=O)cc2)c1O | 0.79 | -0.63 | 0.21 | -4 | -11 | 68*
Cc1cc(C)nc(NC(=NCCc2c[nH]c3ccccc23)NC(=O)Nc2ccc(Cl)cc2)n1 | nt | -2.2 | -1.1 | 29 | 25 | 73*
CC(C)N1CCc2c(sc(NC(=O)c3ccc(S(=O)(=O)N4CCc5ccccc54)cc3)c2C(N)=O)C1 | nt | 0.56 | nt | -1 | nt | 100*
FC(F)Sc1ccc(NC(=S)NC2CCC(NC(=S)Nc3ccc(SC(F)F)cc3)CC2)cc1 (stereo not drawn) | -0.71 | 1 | -0.11 | -5 | -9 | 4
Cc1ccc(S(=O)(=O)/N=C2\C(=O)c3ccccc3C([O-])=C2n2cc[n+](CCC(C)C)c2)cc1 | nt | -0.39 | 0.77 | 16 | 9 | 88*
COc1cccc(NC(=S)N(CCN2CCCCC2)Cc2ccco2)c1 | 0.29 | 1.2 | -0.87 | -1 | nt | 15
C#CC[N+](C)(C)CCCCCCCCCC | 0.25 | 0.22 | -0.81 | 9 | 38 | 58*
Cc1ccc2nc(-c3ccncc3)c(NC3CCCCC3)n2c1 | -0.48 | -0.8 | 1 | 1 | nt | 65*
CCc1ccccc1NC(=S)N(Cc1cccs1)C1CCCC1 | -0.47 | -0.011 | 0.65 | 71* | nt | 17
CN(C)c1nc2c(c(=O)[nH]c(=O)n2C)n1Cc1ccc(F)cc1 | nt | 0.45 | 0.7 | 9 | nt | -1
CCN1CCN(c2cc(C)c3cc(NC(=O)c4ccc(Br)o4)ccc3n2)CC1 | 0.84 | nt | -0.79 | -2 | 0 | 100*
CCc1cc2c(=O)c(-c3nc4ccccc4[nH]3)coc2c(CN2CCCCC2)c1O | 0.0042 | 0.0077 | -0.24 | nt | nt | nt
CCCCc1c(C)c(C#N)c2nc3ccccc3n2c1Cl | -1.1 | 0.19 | 0.61 | 24 | 44 | 100*
CC1(C)N=c2ccc([N+](=O)[O-])c(N)c2=[N+]1[O-] | 0.059 | -0.039 | -1 | nt | nt | nt
CCOC(=O)N1CCC(N2CCN(S(=O)(=O)CC)CC2)CC1 | 1.3 | nt | 0.81 | 12 | -65 | 94*
COc1cc2c(cc1NC(=O)CSc1nc3ccc(C)cc3[nH]1)oc1ccccc12 | -0.3 | -0.071 | 0.09 | 14 | 24 | 65*
CN(C)CCCNC(=O)c1cc(C(=O)Cc2ccccc2)c[nH]1 | -1.1 | -0.36 | 0.08 | 4 | nt | -5
COc1ccc(N2C(=O)C3CCCN3C2c2ccc(C)cc2)cc1 (stereo not drawn) | nt | -0.77 | -0.32 | 18 | nt | -2
CC(C)N1CC(C(=O)Nc2ccc(Br)c(Cl)c2)CC1=O (stereo not drawn) | nt | 3.7 | -0.51 | -4 | 0 | -4
CC(C)(C)c1ccc(CN2N=Nc3ccccc3S2(=O)=O)cc1 | nt | nt | 0.13 | -21 | 46 | 101*
COc1cccc(C(c2sc3nc(C)nn3c2O)N2CCC3(CC2)OCCO3)c1 (stereo not drawn) | nt | 0.95 | 1 | -6 | nt | -5
Cc1noc(C)c1S(=O)(=O)N1CCC(C(=O)NCCC2=CCCCC2)CC1 | 0.35 | 0.21 | -0.55 | 17 | -11 | 100*
CCOC(=O)CNC(=S)N(CCCN1CCCCC1)Cc1cccs1 | nt | 0.69 | -0.43 | 15 | nt | 19
CC1(C)Cc2ccccc2-c2nnc(SCC(=O)Nc3ccc4c(c3)OCO4)n21 | nt | -2.5 | 1.2 | 4 | -3 | 2
CC(=O)NC1CC2CCC(C1)N2Cc1ccc(C)cc1 (stereo not drawn) | nt | nt | -0.09 | -4 | nt | 90*
CN1C(=O)C2(c3ccccc31)N(C)CC(c1ccccc1)C21SC(=S)N(Cc2ccco2)C1=O (stereo not drawn) | nt | -1.2 | nt | 28 | 50 | 99*
O=[N+]([O-])c1cc(C(F)(F)F)ccc1NCCCN1CCOCC1 | -0.39 | -0.31 | -1.1 | -4 | nt | 88*
CCCCCn1c(CN2CCN(c3cc(Cl)ccc3C)CC2)nc2c1c(=O)[nH]c(=O)n2C | nt | 0.42 | -0.2 | 65* | 18 | 35
NC(=O)c1cccc2cc3ccccc3cc12 | -0.084 | -1.3 | -0.09 | 3 | nt | 4

Source: PubChem BioAssay (several laboratories)
